This passage reports growth inhibition results from PubChem BioAssay (NCI).

SMILES strings stand for the structures. This is part of a sample that, as a whole, favours compounds with a hit. Of some 79,000 tested, about 15% had one in any assay. Active and inactive are the calls of the source. Rule as the data show it: active = growth inhibition above about 70%; inactive = the rest.

One test in a line: NCI Yeast Anticancer Drug Screen. Data for the cln2 rad14 strain (AID 165).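 Also: 0% = growth equal to vehicle treated cultures.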 Conditions: S. cerevisiae cln2 rad14 strain, at 50.0 µM (retest, dose inferred, filed as 5.0), active compounds read high. The essentials:
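Compounds are applied to the cln2 rad14 yeast strain, and growth is then compared with that of vehicle-treated cultures to give inhibition.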
Regarding `Cc1ccccc1N1C(=O)C(=O)c2cccc(C)c21`, the growth inhibition is 98% (active).

As for `Nc1n[nH]c(=O)c2cccnc12`, the growth inhibition is -13% (inactive).

`CCCCNCCCNCCCNC(=O)c1csc(-c2csc(CCNC(=O)C(NC(=O)C(C)C(O)C(C)NC(=O)C(NC(=O)c3nc(C(CC(N)=O)NCC(N)C(N)=O)nc(N)c3C)C(OC3OC(CO)C(O)C(O)C3OC3OC(CO)C(O)C(OC(N)=O)C3O)c3cnc[nH]3)C(C)O)n2)n1` (stereo not given): the growth inhibition is 94% (active).

For `c1ccc(-c2ccc(-c3cnc(-c4ccc(-c5ccccc5)cc4)o3)cc2)cc1`, the growth inhibition is 42% (inactive).

Regarding `CN(C)C=Nc1ccc2nonc2c1`, the growth inhibition was 23% (inactive).

For `COC(=O)C(CCC(=O)Cc1ccccc1)N1C(=O)c2ccccc2C1=O` (stereo not given), the growth inhibition was 43% (inactive).

Turning to `O=S(=O)(Nc1ccccc1)c1ccccc1CC(O)(c1ccccc1)c1ccccc1`, the growth inhibition was 89% (active).

Consider `O=C1OC(=O)C2C=CC=CC12` (stereo not given), for which the growth inhibition is -6% (inactive).

With `CCOC(=O)N/N=C/c1ccc([N+](=O)[O-])o1`, the growth inhibition is 19% (inactive).

As for `CN=C(N)N/N=C(\C)c1ccc2c(ccc3ccccc32)c1`, the growth inhibition was 98% (active).

On to `O=C(C(/C=N/C(=S)NCc1ccccc1)=C(/O)c1ccccc1)c1ccccc1`, for which the growth inhibition is 87% (active).

On to `Cc1nc(Nc2ccc(Cl)cc2)sc1C(=O)Nc1cccc2c(=O)[nH][nH]c(=O)c12`, for which the growth inhibition is 3% (inactive).

Take `Cc1c2ccccc2c(C)c2c1cc(F)c1ccccc12`: the growth inhibition is 91% (active).

With `CC1=C(C(=O)Nc2ccccc2)C(c2cc(Cl)cc(Cl)c2)C(C(=O)Nc2ccccc2)=C(C)N1`, the growth inhibition is 5% (inactive).

On to `O=[N+]([O-])/C(Br)=C\c1ccc([N+](=O)[O-])cc1`, for which the growth inhibition is 99% (active).

In the case of `CC1=CC(C)(C)Nc2cc(N)ccc21`, the growth inhibition is -82% (inactive).

With `Fc1ccc2nncc(SCc3ccccc3)c2c1`, the growth inhibition is 95% (active).

In the case of `CN(C)c1ccc(-c2c(C#N)c(-c3ccccc3)n(NS(=O)(=O)c3ccccc3)c(=O)c2C#N)cc1`, the growth inhibition is 53% (inactive).

For the molecule `Cc1cc(N2C(=O)CCSC2=S)ccc1Cl`, the growth inhibition was 43% (inactive).

In the case of `C=C(c1ccccc1)[P+](c1ccccc1)(c1ccccc1)c1ccccc1`, the growth inhibition was 99% (active).

Consider `Cc1cc(Br)c2ccccc2c1N`, for which the growth inhibition was 42% (inactive).

Take `CC1C[N+](C)(C)C(C)C(=O)C1(c1ccccc1)c1ccccc1` (stereo not given): the growth inhibition was -2% (inactive).

In the case of `CC(=O)N(C1=CC(=O)c2ccccc2C1=O)c1ccc(C)cc1`, the growth inhibition is 46% (inactive).

Turning to `CC(c1ccccc1)n1c2ccccc2c2c(N)ncnc21` (stereo not given), the growth inhibition was 100% (active).

Take `CC(=O)O/N=C1/CCC2C3CC=C4CC(OC(C)=O)CCC4(C)C3CCC12C` (stereo not given): the growth inhibition is 87% (active).

In the case of `c1cc(CCSSCCc2ccncc2)ccn1`, the growth inhibition was 42% (inactive).

With `CC1=C(C(=O)Nc2cc(C)ccc2C)C(c2cccc([N+](=O)[O-])c2)C(C(=O)Nc2cc(C)ccc2C)=C(C)N1`, the growth inhibition is 61% (inactive).

Turning to `ClC1=CC(Cl)=C2N=C(C(Cl)(Cl)Cl)N=C3N=C(C(Cl)(Cl)Cl)N=C1N32`, the growth inhibition was 57% (inactive).

Consider `C[n+]1c(-c2ccc(/C=N/Nc3n[nH]c(=S)n3/N=C/c3ccc(-c4cn5ccsc5[n+]4C)cc3)cc2)cn2ccsc21`, for which the growth inhibition is 94% (active).

As to `CC1(C)OC(=O)C(=NNc2ccccc2[N+](=O)[O-])C(=O)O1`, the growth inhibition was 12% (inactive).

Regarding `CC(CCCOC(c1ccccc1)(c1ccccc1)c1ccccc1)OC(=O)Nc1ccccc1` (stereo not given), the growth inhibition was 92% (active).

For `CCN(CC)c1ccc2nc3ccc(N(CC)CC)cc3[n+](-c3ccccc3)c2c1`, the growth inhibition is 98% (active).

For the molecule `CC1OC(C)C(O)C2=C1C(=O)c1ccccc1C2=O` (stereo not given), the growth inhibition is 55% (inactive).

Consider `CCCCCCCCCCCCS(=O)(=O)CC(Br)C(=O)c1ccco1` (stereo not given), for which the growth inhibition is 90% (active).

Take `NC(=O)NOCC1NC(=O)NC1=O` (stereo not given): the growth inhibition was -2% (inactive).

Take `O=C(O)C1C(=O)OC2CCCCC21` (stereo not given): the growth inhibition was 1% (inactive).

Take `C=CCNC(=S)N/N=C(\CCC)c1ccccn1`: the growth inhibition was 93% (active).

On to `Nc1ccc2c(c1)S(=O)(=O)c1cc(N)ccc1-2`, for which the growth inhibition was 25% (inactive).

In the case of `CN1C(=O)c2cccc3cc([N+](=O)[O-])cc(c23)C1=O`, the growth inhibition is 80% (active).

For the molecule `C/C(=N\NC(=S)NC12CC3CC(CC(C3)C1)C2)c1ccccn1`, the growth inhibition was 93% (active).

The same test, now with this note: S. cerevisiae cln2 rad14 strain, at 50.0 µM, active compounds read high.
Turning to `Cc1ccccc1N1C(=O)C(=O)c2cccc(C)c21`, the growth inhibition was 97% (active).

Regarding `Nc1n[nH]c(=O)c2cccnc12`, the growth inhibition was 17% (inactive).

In the case of `CCCCNCCCNCCCNC(=O)c1csc(-c2csc(CCNC(=O)C(NC(=O)C(C)C(O)C(C)NC(=O)C(NC(=O)c3nc(C(CC(N)=O)NCC(N)C(N)=O)nc(N)c3C)C(OC3OC(CO)C(O)C(O)C3OC3OC(CO)C(O)C(OC(N)=O)C3O)c3cnc[nH]3)C(C)O)n2)n1` (stereo not given), the growth inhibition is 91.9% (active).

For the molecule `c1ccc(-c2ccc(-c3cnc(-c4ccc(-c5ccccc5)cc4)o3)cc2)cc1`, the growth inhibition is 41.1% (inactive).

As to `CN(C)C=Nc1ccc2nonc2c1`, the growth inhibition is 7.8% (inactive).

In the case of `COC(=O)C(CCC(=O)Cc1ccccc1)N1C(=O)c2ccccc2C1=O` (stereo not given), the growth inhibition is 1.4% (inactive).

For the molecule `O=S(=O)(Nc1ccccc1)c1ccccc1CC(O)(c1ccccc1)c1ccccc1`, the growth inhibition is 90.4% (active).

For the molecule `O=C1OC(=O)C2C=CC=CC12` (stereo not given), the growth inhibition was -74.8% (inactive).

In the case of `CCOC(=O)N/N=C/c1ccc([N+](=O)[O-])o1`, the growth inhibition is 52% (inactive).

For `CN=C(N)N/N=C(\C)c1ccc2c(ccc3ccccc32)c1`, the growth inhibition is 91.3% (active).

For `O=C(C(/C=N/C(=S)NCc1ccccc1)=C(/O)c1ccccc1)c1ccccc1`, the growth inhibition was 97.7% (active).

Take `Cc1nc(Nc2ccc(Cl)cc2)sc1C(=O)Nc1cccc2c(=O)[nH][nH]c(=O)c12`: the growth inhibition was 87.5% (active).

Take `Cc1c2ccccc2c(C)c2c1cc(F)c1ccccc12`: the growth inhibition is 94.5% (active).

Consider `CC1=C(C(=O)Nc2ccccc2)C(c2cc(Cl)cc(Cl)c2)C(C(=O)Nc2ccccc2)=C(C)N1`, for which the growth inhibition was 63.1% (inactive).

`O=[N+]([O-])/C(Br)=C\c1ccc([N+](=O)[O-])cc1`: the growth inhibition is 92% (active).

Turning to `CC1=CC(C)(C)Nc2cc(N)ccc21`, the growth inhibition was -35.5% (inactive).

On to `Fc1ccc2nncc(SCc3ccccc3)c2c1`, for which the growth inhibition is 91.5% (active).

As for `CN(C)c1ccc(-c2c(C#N)c(-c3ccccc3)n(NS(=O)(=O)c3ccccc3)c(=O)c2C#N)cc1`, the growth inhibition was 80.8% (active).

Regarding `Cc1cc(N2C(=O)CCSC2=S)ccc1Cl`, the growth inhibition is 54.5% (inactive).

In the case of `C=C(c1ccccc1)[P+](c1ccccc1)(c1ccccc1)c1ccccc1`, the growth inhibition is 99% (active).

Consider `Cc1cc(Br)c2ccccc2c1N`, for which the growth inhibition is 84.8% (active).

Regarding `CC1C[N+](C)(C)C(C)C(=O)C1(c1ccccc1)c1ccccc1` (stereo not given), the growth inhibition is -13.4% (inactive).

As to `CC(=O)N(C1=CC(=O)c2ccccc2C1=O)c1ccc(C)cc1`, the growth inhibition was 57.3% (inactive).

In the case of `CC(c1ccccc1)n1c2ccccc2c2c(N)ncnc21` (stereo not given), the growth inhibition is 90.8% (active).

`CC(=O)O/N=C1/CCC2C3CC=C4CC(OC(C)=O)CCC4(C)C3CCC12C` (stereo not given): the growth inhibition is 85% (active).

Regarding `c1cc(CCSSCCc2ccncc2)ccn1`, the growth inhibition is 72.8% (active).

Consider `CC1=C(C(=O)Nc2cc(C)ccc2C)C(c2cccc([N+](=O)[O-])c2)C(C(=O)Nc2cc(C)ccc2C)=C(C)N1`, for which the growth inhibition is 19.2% (inactive).

As for `ClC1=CC(Cl)=C2N=C(C(Cl)(Cl)Cl)N=C3N=C(C(Cl)(Cl)Cl)N=C1N32`, the growth inhibition is 99% (active).

As for `C[n+]1c(-c2ccc(/C=N/Nc3n[nH]c(=S)n3/N=C/c3ccc(-c4cn5ccsc5[n+]4C)cc3)cc2)cn2ccsc21`, the growth inhibition is 93.8% (active).

`CC1(C)OC(=O)C(=NNc2ccccc2[N+](=O)[O-])C(=O)O1`: the growth inhibition was 29.4% (inactive).

As for `CC(CCCOC(c1ccccc1)(c1ccccc1)c1ccccc1)OC(=O)Nc1ccccc1` (stereo not given), the growth inhibition is 83% (active).

As to `CCN(CC)c1ccc2nc3ccc(N(CC)CC)cc3[n+](-c3ccccc3)c2c1`, the growth inhibition is 97.5% (active).

Consider `CC1OC(C)C(O)C2=C1C(=O)c1ccccc1C2=O` (stereo not given), for which the growth inhibition was 60.4% (inactive).

As to `CCCCCCCCCCCCS(=O)(=O)CC(Br)C(=O)c1ccco1` (stereo not given), the growth inhibition is 93.7% (active).

For the molecule `NC(=O)NOCC1NC(=O)NC1=O` (stereo not given), the growth inhibition was -11.1% (inactive).

Consider `O=C(O)C1C(=O)OC2CCCCC21` (stereo not given), for which the growth inhibition is 69.4% (inactive).

With `C=CCNC(=S)N/N=C(\CCC)c1ccccn1`, the growth inhibition is 99.2% (active).

With `Nc1ccc2c(c1)S(=O)(=O)c1cc(N)ccc1-2`, the growth inhibition was 5.8% (inactive).

For the molecule `CN1C(=O)c2cccc3cc([N+](=O)[O-])cc(c23)C1=O`, the growth inhibition is 56.6% (inactive).

On to `C/C(=N\NC(=S)NC12CC3CC(CC(C3)C1)C2)c1ccccn1`, for which the growth inhibition is 94.7% (active).
